Nrf2 block = blocks Nrf2 signaling; AID 504444; 360,000 compounds, 2.1% hits; A549 ARE-Fluc reporter, luciferase luminescence, 18-24 h; Potency, µM (titrated, usually from 46 µM), usual class: inhibitors; further: nearly all actives have a fitted effect of over 60% in size
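Concentration-response testing used A549 ARE_Fluc cells at 5000 cells/well. Following an 18-24 h compound incubation, viability was read by fluorescence (Ex 405/Em 525) and luciferase output by luminescence.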
IDH1 R132H inh = inhibitors of human mutant IDH1 R132H; O75874; IDH1-R132H enzyme, NADPH consumption, diaphorase/resazurin fluorescence; Potency, µM (doses to about 76.6 µM), most hits filed as inhibitors; 390,000 compounds, 0.093% hits; AID 602179; further: nearly all actives have a fitted effect of over 65% in size
Target sequence (O75874 whole entry R132H, stated change not applied): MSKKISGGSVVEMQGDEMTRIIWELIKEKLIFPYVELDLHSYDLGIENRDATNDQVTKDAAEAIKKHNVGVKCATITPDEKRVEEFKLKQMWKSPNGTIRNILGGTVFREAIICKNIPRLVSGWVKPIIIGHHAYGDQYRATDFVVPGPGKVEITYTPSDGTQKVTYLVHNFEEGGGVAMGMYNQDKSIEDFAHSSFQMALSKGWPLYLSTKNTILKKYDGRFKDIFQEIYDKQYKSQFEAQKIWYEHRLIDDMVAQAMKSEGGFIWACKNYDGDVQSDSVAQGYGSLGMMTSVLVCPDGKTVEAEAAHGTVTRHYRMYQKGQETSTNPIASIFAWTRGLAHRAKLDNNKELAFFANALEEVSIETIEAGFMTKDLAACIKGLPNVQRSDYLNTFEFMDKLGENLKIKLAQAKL
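IDH1-R132H (0.5 ug/mL dispensed) in pH 7.5 Tris buffer was preincubated 30 min with compound, then given a substrate mix of 0.016 mM NADPH and 2 mM alpha-KG for 80 min at room temperature; remaining NADPH was read by diaphorase/resazurin fluorescence.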
Nrf2 activator = activates Nrf2 signaling. AID 624171. AREc32 ARE-luciferase reporter (MCF7-derived line), luminescence, 24 h. 410,000 compounds, 0.31% hits. Potency, µM (series often up to 46.1 µM), most hits filed as activators; further: nearly all actives have a fitted effect of over 65% in size
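Each well held 1000 AREc32 cells, which were incubated with compound for 24 hr at 37 deg C after overnight attachment, and ARE reporter activity was quantified by firefly luciferase luminescence.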
A549 tox = A549 cytotoxicity, counter-screen for Nrf2 inhibitors | A549 ARE-Fluc cells, CellTiter-Fluor viability, 18-24 h | Potency, µM (series often up to 46 µM), actives largely listed as inhibitors | 390,000 compounds, 0.16% hits | AID 504648
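A549 ARE_Fluc cells in 5% FBS OPTI-MEM were exposed to compounds in concentration-response for 18-24 h at 37 deg C. Viability was read by CellTiter-Fluor fluorescence (Ex 405/Em 525) after 30 min, before the luciferase read.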
Apoferritin bind = binds horse apoferritin like a general anesthetic | P02791 | apoferritin/1-aminoanthracene competitive binding, fluorescence | Potency, µM (top dose mostly 77.5 µM), most hits filed as inhibitors | 350,000 compounds, 0.074% hits; further: nearly all actives have a fitted effect of over 20% in size
Target sequence (P02791 2-175 limits assumed): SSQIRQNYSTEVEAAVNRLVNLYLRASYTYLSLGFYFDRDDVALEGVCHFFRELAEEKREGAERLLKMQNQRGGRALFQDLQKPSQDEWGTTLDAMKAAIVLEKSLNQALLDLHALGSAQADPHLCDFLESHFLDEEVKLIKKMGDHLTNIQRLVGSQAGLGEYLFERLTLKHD
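10 uM apoferritin + 50% sat. 1-AMA, PBS; cpd 10 min RT; Ex380/Em535 endpoint; normalized to free probe vs complex; 4-param Hill fit; propofol titration as pos. ctrl.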
Giardia killer = kills Giardia lamblia. Giardia lamblia trophozoite viability. activity change, % at 7.66 µM, hits read low. 340,000 compounds, 0.15% hits. AID 540267; in the data active means activity change below about -80%; inconclusive means between about -30% and that limit;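 further: parasites exposed to compound for two days anaerobically before the ATP read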
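Viability, read as ATP luminescence: trophozoites at 100 cells/well, compound added, 48 hrs anaerobic at 37 deg C, then 15-30 min room-temperature development before reading.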
Numbers stand for hits; [ ] = dose if it differs, or a comment. An excerpt weighted towards active compounds, which were near 2.3% of everything screened. Unless noted, the call rests on the fitted dose curve; in most records, active means well fitted curve in the direction sought with a large enough effect; inconclusive means small, poorly fitted or top-dose-only effect, or another doubt; inactive means no such curve, though single readings can be large; an effect the other way counts as inactive or inconclusive.

Cc1ccc(C)c(N2CCN(C(=O)c3cnn(C(C)(C)C)c3C3CCN(C(=O)OC(C)(C)C)CC3)CC2)c1 was read as Nrf2 block 21µM, IDH1 R132H inh inactive, Nrf2 activator inactive, A549 tox inactive and Apoferritin bind inactive.
O=C1C2C3C=CC(C3)C2C(=O)N1CCCCCCN1C(=O)C2C3C=CC(C3)C2C1=O (configuration not stated) was read as Nrf2 block 15µM, IDH1 R132H inh inactive, Nrf2 activator inactive, A549 tox inactive, Apoferritin bind inactive and Giardia killer inactive.
`Cc1cccc(NC(=O)C2CCC(CNS(=O)(=O)c3ccc4c(c3)CCCC(=O)N4)CC2)c1C` (configuration not stated) gave Nrf2 block inactive, IDH1 R132H inh inactive, Nrf2 activator inactive, A549 tox inactive and Apoferritin bind inactive.
O=[N+]([O-])c1cc(-n2cnnn2)ccc1N1CCC(Cc2ccccc2)CC1 was read as Nrf2 block 10µM, IDH1 R132H inh inactive, Nrf2 activator inactive, A549 tox inconclusive, Apoferritin bind inconclusive and Giardia killer inactive.
Cc1nc2c(o1)C(=O)c1ccccc1C2=Nc1ccccc1 was read as Nrf2 block inconclusive, IDH1 R132H inh inactive, Nrf2 activator inactive, A549 tox inconclusive and Giardia killer -101.
`O=S(=O)(c1ccc(F)cc1F)N1CCN(c2nc(-c3cccs3)nc3ccccc23)CC1` gave Nrf2 block inactive, A549 tox inactive and Giardia killer inactive.
`CCCC[C@H]1CCCO[C@@](C(=O)NCc2ccccn2)(C(F)(F)F)C1` gave Nrf2 block inactive, A549 tox inactive, Apoferritin bind inactive and Giardia killer inactive.
COC(=O)c1ccc(Nc2ccc3nonc3c2[N+](=O)[O-])cc1 was read as Nrf2 block inactive, IDH1 R132H inh inactive, Nrf2 activator inactive, A549 tox inactive, Apoferritin bind inactive and Giardia killer -93.
Screening O=C(C[n+]1cccc2ccccc21)c1ccc([N+](=O)[O-])cc1 returned Nrf2 block inconclusive, IDH1 R132H inh inactive, Nrf2 activator inactive, A549 tox inconclusive, Apoferritin bind inactive and Giardia killer inactive.
`COc1cc2nc(N3CCN(C(=O)C4CCCO4)CC3)nc(N)c2cc1OC` (configuration not stated) gave Nrf2 block inconclusive, IDH1 R132H inh inactive, Nrf2 activator inactive, A549 tox inactive, Apoferritin bind inactive and Giardia killer inactive.
`O=C(NCc1ccccc1)c1c(Cl)nc(Cl)c(Cl)c1Cl` gave Nrf2 block inactive, IDH1 R132H inh inactive, Nrf2 activator 10µM, A549 tox inactive, Apoferritin bind inactive and Giardia killer inactive.
`COc1cc(OC)c(NC(=O)C(C)n2nc(-c3ccc(C)cc3)c3c(c2=O)CCCC3)cc1Cl` (configuration not stated) gave Nrf2 block inconclusive, IDH1 R132H inh inactive, Nrf2 activator inactive, A549 tox inconclusive and Apoferritin bind inconclusive.
`O=C1CCCc2[nH]c(=O)c(-c3nc(-c4cccc([N+](=O)[O-])c4)cs3)cc21` gave Nrf2 block inactive, IDH1 R132H inh inactive, Nrf2 activator inactive, A549 tox inactive and Apoferritin bind inactive.
`CCN(CC)c1ccc(/C=N/NC(=O)c2cccc(S(=O)(=O)Nc3ccccc3OC)c2)c(O)c1` gave Nrf2 block 23.1µM, IDH1 R132H inh inactive, Nrf2 activator inactive, A549 tox inactive, Apoferritin bind inactive and Giardia killer inactive.
Screening CC1(C)C2CCC1(C)C(NC(=O)COC(=O)c1ccc(S(C)(=O)=O)c([N+](=O)[O-])c1)C2 (configuration not stated) returned Nrf2 block inconclusive, A549 tox inactive and Giardia killer inactive.
`Cn1c(NC(=O)c2ccc(Br)o2)cc(=O)n(C)c1=O` gave IDH1 R132H inh inactive, Nrf2 activator 11µM, A549 tox inactive, Apoferritin bind inactive and Giardia killer inactive.
Screening O=C(OCC1OC(n2cnc3c(N(C(=O)c4ccccc4)C(=O)c4ccccc4)ncnc32)C(O)C1F)c1ccccc1 (configuration not stated) returned Nrf2 block 16µM, IDH1 R132H inh inactive, Nrf2 activator inactive, A549 tox inconclusive, Apoferritin bind inconclusive and Giardia killer inactive.
For Cc1cccc(S(=O)(=O)C(C#N)c2nc3ccccc3nc2N2CC(C)OC(C)C2)c1 (configuration not stated) the results were Nrf2 block 16µM, IDH1 R132H inh inactive, Nrf2 activator inactive, A549 tox inactive, Apoferritin bind inactive and Giardia killer inactive.
Screening CCOc1ccc(CNC(=O)Cn2c(=O)c3cccn3c3ccccc32)cc1 returned Nrf2 block 16µM, IDH1 R132H inh inactive, Nrf2 activator inactive, A549 tox inactive, Apoferritin bind inactive and Giardia killer inactive.
Screening Cc1noc(C)c1S(=O)(=O)N1CCC(C(=O)N2CCN(c3cccc(C(F)(F)F)c3)CC2)CC1 returned Nrf2 block 18µM, IDH1 R132H inh inactive, Nrf2 activator inactive, A549 tox inactive and Apoferritin bind inactive.
`Cc1ccc(NC(=O)CSc2nnc(COc3ccc(Cl)cc3)o2)c(C)c1` gave Nrf2 block inactive, IDH1 R132H inh inactive, Nrf2 activator inactive, A549 tox inactive and Apoferritin bind inactive.
Screening CN(C)c1cc[n+](CC(=O)c2ccc(Br)cc2)cc1 returned Nrf2 block inconclusive, IDH1 R132H inh inactive, Nrf2 activator inactive, A549 tox inconclusive, Apoferritin bind inactive and Giardia killer inactive.
Screening COc1ccc(-c2noc(CCC(=O)NC3CCCC3)n2)cc1 returned Nrf2 block inconclusive, IDH1 R132H inh inactive, Nrf2 activator inactive, A549 tox inactive, Apoferritin bind inactive and Giardia killer inconclusive.
Screening CCC(CC)C(=O)OCC(=O)NC12CC3CC(CC(C3)C1)C2 returned Nrf2 block inconclusive, IDH1 R132H inh inactive, Nrf2 activator inactive, A549 tox inactive, Apoferritin bind 6.3µM and Giardia killer inactive.
CC1CCc2cc(F)ccc2N1C(=O)CSc1nnc2c(n1)[nH]c1ccc(F)cc12 (configuration not stated) was read as Nrf2 block 21µM, IDH1 R132H inh inactive, Nrf2 activator inactive, A549 tox inconclusive, Apoferritin bind inconclusive and Giardia killer inactive.
`Cn1c(CN2CCCCC2)nc2cc(NC(=O)c3cccc(Br)c3)ccc21` gave Nrf2 block 1.3µM, IDH1 R132H inh inactive, Nrf2 activator inactive, A549 tox inactive, Apoferritin bind inconclusive and Giardia killer inactive.
Cc1nc(NCCc2cnc[nH]2)c2oc3ccccc3c2n1 was read as Nrf2 block inactive, IDH1 R132H inh inactive, Nrf2 activator inactive, A549 tox inactive, Apoferritin bind inactive and Giardia killer inactive.
Screening CCCC[C@@H]1CNC(=O)C(=O)N1CCCC returned Nrf2 activator inactive.
Screening C[n+]1c(/C=C/c2ccc(O)cc2)ccc2ccccc21 returned Nrf2 block inactive, IDH1 R132H inh inactive, Nrf2 activator inactive, A549 tox inactive, Apoferritin bind inactive and Giardia killer inactive.

Assay outcomes: PubChem BioAssay, National Center for Advancing Translational Sciences (NCATS)
